Measured values as given in PubChem BioAssay (NCI).
About 79,000 compounds went through this panel and 15% of them were active in at least one assay; those are over-represented in the sample as a whole. Activity calls are given as the source filed them. Rule as the data show it: active = growth inhibition above about 70%; inactive = the rest.

Legend:
[1] = NCI Yeast Anticancer Drug Screen. Data for the mec2-1 strain (AID 157); settings: S. cerevisiae mec2-1 strain, hits give high values
In short: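 Strain: mec2-1 (DNA repair/cell cycle alteration). Compound exposure, then growth measured; inhibition expressed relative to vehicle.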

[2] = NCI Yeast Anticancer Drug Screen. Data for the sgs1 mgt1 strain (AID 161);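 also: 0% = growth of cultures given vehicle only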; settings: S. cerevisiae sgs1 mgt1 strain, hits give high values
In short: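 Mutant yeast exposed to compound; growth scored against vehicle-only wells.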

[3] = NCI Yeast Anticancer Drug Screen. Data for the CLN2oe strain (AID 163);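 also: 0% = growth of vehicle-only control cultures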; settings: S. cerevisiae CLN2oe strain, hits give high values
In short: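 Growth of a genetically modified yeast strain is measured after compound exposure and compared with cultures given vehicle alone.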

[4] = NCI Yeast Anticancer Drug Screen. Data for the cln2 rad14 strain (AID 165);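 also: 0% = growth equal to vehicle treated cultures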; settings: S. cerevisiae cln2 rad14 strain, hits give high values
In short: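 Compounds are applied to the cln2 rad14 yeast strain, and growth is then compared with that of vehicle-treated cultures to give inhibition.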

[5] = NCI Yeast Anticancer Drug Screen. Data for the bub3 strain (AID 167); settings: S. cerevisiae bub3 mutant strain, hits give high values
In short: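 Screening used yeast with an engineered genetic alteration affecting cell cycle control. Compound-exposed cultures were compared with vehicle cultures, and reduced growth was taken as inhibition.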

[6] = NCI Yeast Anticancer Drug Screen. Data for the mlh1 strain (AID 171);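 also: 0% = growth of vehicle-treated control cultures of the same strain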; settings: S. cerevisiae mlh1 strain growth inhibition, hits give high values
In short: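 Growth of the mutant yeast strain after compound exposure, expressed as inhibition relative to vehicle-only controls.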

[7] = NCI Yeast Anticancer Drug Screen. Data for the sgs1 strain (AID 173);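 also: 0% = growth of vehicle-only control cultures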; settings: S. cerevisiae sgs1 mutant, hits give high values
In short: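 Growth of a yeast strain bearing a defined genetic alteration is measured after compound treatment. Inhibition is expressed relative to vehicle-only controls.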

[8] = NCI Yeast Anticancer Drug Screen. Data for the mlh1 rad18 strain (AID 175); settings: S. cerevisiae mlh1 rad18 strain growth inhibition, hits give high values
In short: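 Read-out is yeast growth inhibition, calculated against vehicle-only controls. The compound was applied to a strain engineered with DNA damage repair alterations.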

[9] = NCI Yeast Anticancer Drug Screen. Data for the rad18 strain (AID 177); settings: S. cerevisiae rad18 mutant growth inhibition, hits give high values
In short: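 Growth of the mutant yeast strain after compound exposure, normalised to vehicle-only cultures.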

[10] = NCI Yeast Anticancer Drug Screen. Data for the rad52 strain (AID 147);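 also: 0% = growth of vehicle-treated control cultures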; settings: S. cerevisiae rad52 mutant growth inhibition, hits give high values
In short: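 Compounds are applied to a genetically defined yeast strain lacking normal DNA damage repair, and inhibition of growth is expressed relative to cultures given vehicle only.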

[11] = NCI Yeast Anticancer Drug Screen. Data for the wt1 strain (AID 149);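 also: 0% = growth of vehicle-treated wt1 cultures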; settings: S. cerevisiae wt1 strain (SPY 50644) growth inhibition, hits give high values
In short: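 Using yeast strain wt1, compound-induced growth inhibition was determined against vehicle-treated cultures.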

[12] = NCI Yeast Anticancer Drug Screen. Data for the rad50EPP+ strain (AID 151);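 also: 0% = growth of vehicle-treated control cultures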; settings: S. cerevisiae rad50 mutant strain, hits give high values
In short: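 Compounds were applied to the rad50EPP+ yeast strain, which bears a defined DNA repair alteration, and growth inhibition was determined relative to vehicle-treated cultures.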

[13] = NCI Yeast Anticancer Drug Screen. Data for the mgt1 strain (AID 153); settings: S. cerevisiae mgt1 mutant growth inhibition, hits give high values
In short: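 Strain: mgt1 yeast, one of a set carrying defined DNA damage repair or cell cycle control alterations. Compound-treated growth compared with vehicle.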

[14] = NCI Yeast Anticancer Drug Screen. Data for the rad50 strain (AID 155);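 also: 0% = growth of vehicle-only cultures of the same strain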; settings: S. cerevisiae rad50 strain growth inhibition, hits give high values
In short: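 Relative growth inhibition (compound vs vehicle) was measured in yeast with a defined repair-gene alteration.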

[15] = NCI Yeast Anticancer Drug Screen. Data for the rad14 strain (AID 159);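 also: 0% = growth of vehicle-treated control cultures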; settings: S. cerevisiae rad14 strain growth inhibition, hits give high values
In short: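 Screen for anticancer potential: a yeast strain altered in DNA damage repair is grown with compound, and reduced growth is quantified against vehicle controls.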

[16] = at 5.0 µM (retest, dose inferred, filed as 0.5)
[17] = at 50.0 µM (retest, dose inferred, filed as 5.0)

Measured: growth inhibition

CC(C)(N=Nc1ccc(Cl)cc1)[N+](=O)[O-]
active: [1]; at 33.0 µM 98% | [1]; [17] 99% | [1]; at 50.0 µM 98.9% | [1]; at 100.0 µM 98% | [2]; [17] 98% | [2]; at 50.0 µM 98.7% | [3]; at 11.0 µM 83% | [3]; at 33.0 µM 97% | [3]; at 100.0 µM 98% | [4]; [17] 98% | [4]; at 50.0 µM 98.5% | [5]; at 11.0 µM 82% | [5]; at 33.0 µM 97% | [5]; [17] 99% | [5]; at 50.0 µM 99% | [5]; at 100.0 µM 98% | [6]; at 11.0 µM 77% | [6]; at 33.0 µM 98% | [6]; at 100.0 µM 99% | [7]; at 11.0 µM 95% | [7]; at 33.0 µM 98% | [7]; at 100.0 µM 98% | [8]; [17] 98% | [8]; at 50.0 µM 98.7% | [9]; at 11.0 µM 94% | [9]; at 33.0 µM 98% | [9]; at 100.0 µM 96%
inactive: [1]; [16] 28% | [1]; at 11.0 µM 64% | [2]; [16] 35% | [3]; at 1.2 µM 14% | [3]; at 3.7 µM 19% | [4]; [16] -1% | [5]; at 1.2 µM 19% | [5]; at 3.7 µM 18% | [5]; [16] 27% | [6]; at 1.2 µM 3% | [6]; at 3.7 µM 11% | [7]; at 1.2 µM 11% | [7]; at 3.7 µM 19% | [8]; [16] 47% | [9]; at 1.2 µM 15% | [9]; at 3.7 µM 23%

O=C1CSC(c2ccccc2)N1c1ccc(-c2ccc(-n3c(-c4ccccc4)nc4ccccc4c3=O)cc2)cc1 (centres undefined)
inactive: [10]; at 1.2 µM 0% | [10]; at 3.7 µM 1% | [10]; at 11.0 µM 3% | [10]; at 33.0 µM 6% | [10]; at 100.0 µM 38% | [11]; at 1.2 µM -2% | [11]; at 3.7 µM 0% | [11]; at 11.0 µM -2% | [11]; at 33.0 µM -19% | [11]; at 100.0 µM -7% | [12]; at 1.2 µM 3% | [12]; at 3.7 µM 9% | [12]; at 11.0 µM 15% | [12]; at 33.0 µM 20% | [12]; at 100.0 µM 24% | [13]; at 1.2 µM 0% | [13]; at 3.7 µM 1% | [13]; at 11.0 µM 0% | [13]; at 33.0 µM 22% | [13]; at 100.0 µM 64% | [14]; at 1.2 µM 0% | [14]; at 3.7 µM 1% | [14]; [16] -2% | [14]; at 11.0 µM 2% | [14]; at 33.0 µM 13% | [14]; [17] 44% | [14]; at 50.0 µM 57.1% | [14]; at 100.0 µM 43% | [1]; at 1.2 µM 0% | [1]; at 3.7 µM -1% | [1]; [16] -1% | [1]; at 11.0 µM 2% | [1]; at 33.0 µM 4% | [1]; [17] 27% | [1]; at 50.0 µM 30.7% | [1]; at 100.0 µM 40% | [2]; [16] 6% | [2]; [17] 45% | [3]; at 1.2 µM 5% | [3]; at 3.7 µM 3% | [3]; at 11.0 µM 6% | [3]; at 33.0 µM 6% | [3]; at 100.0 µM 10% | [4]; [16] 40% | [4]; [17] -1% | [4]; at 50.0 µM 36% | [5]; at 1.2 µM 2% | [5]; at 3.7 µM 5% | [5]; [16] 3% | [5]; at 11.0 µM 12% | [5]; at 33.0 µM 23% | [5]; at 100.0 µM 59% | [6]; at 1.2 µM -1% | [6]; at 3.7 µM -2% | [6]; at 11.0 µM -1% | [6]; at 33.0 µM 14% | [6]; at 100.0 µM 54% | [8]; [16] -20% | [9]; at 1.2 µM -1% | [9]; at 3.7 µM 2% | [9]; at 11.0 µM 8% | [9]; at 33.0 µM 15% | [9]; at 100.0 µM 20%
active: [2]; at 50.0 µM 91.1% | [5]; [17] 77% | [5]; at 50.0 µM 82.3% | [8]; [17] 83% | [8]; at 50.0 µM 82.7%

NC(CS)C(=O)NCCNc1ccc(NCCNC(=O)C(N)CS)c2c1C(=O)c1c(O)ccc(O)c1C2=O (centres undefined)
inactive: [10]; at 1.2 µM -10% | [10]; at 3.7 µM 58% | [10]; at 100.0 µM 48% | [11]; at 1.2 µM -42% | [11]; at 3.7 µM -25% | [11]; at 11.0 µM -67% | [11]; at 33.0 µM 45% | [11]; at 100.0 µM 68% | [12]; at 1.2 µM -4% | [12]; at 3.7 µM 46% | [12]; at 11.0 µM 67% | [12]; at 100.0 µM 54% | [14]; at 1.2 µM 33% | [14]; at 3.7 µM 67% | [14]; at 100.0 µM 62% | [1]; at 1.2 µM -42% | [1]; at 3.7 µM -26% | [1]; [16] 2% | [1]; at 11.0 µM -11% | [1]; at 100.0 µM 65% | [15]; at 1.2 µM -55% | [15]; at 3.7 µM -47% | [15]; at 11.0 µM -43% | [15]; at 100.0 µM 57% | [2]; [16] 6% | [2]; [17] -32% | [3]; at 1.2 µM -4% | [3]; at 3.7 µM 4% | [3]; at 11.0 µM -10% | [3]; at 100.0 µM 56% | [4]; [16] 20% | [4]; [17] -57% | [5]; at 1.2 µM -29% | [5]; at 3.7 µM -21% | [5]; [16] 13% | [5]; at 11.0 µM -34% | [5]; [17] -54% | [5]; at 50.0 µM 68.2% | [5]; at 100.0 µM 51% | [6]; at 1.2 µM -34% | [6]; at 3.7 µM -35% | [6]; at 11.0 µM -33% | [6]; at 100.0 µM 62% | [7]; at 1.2 µM -23% | [7]; at 3.7 µM -36% | [7]; at 11.0 µM -27% | [7]; at 100.0 µM 63% | [8]; [16] 13% | [9]; at 1.2 µM 3% | [9]; at 3.7 µM -10% | [9]; at 11.0 µM -8% | [9]; at 100.0 µM 61%
active: [10]; at 11.0 µM 73% | [10]; at 33.0 µM 80% | [12]; at 33.0 µM 80% | [14]; [16] 75% | [14]; at 11.0 µM 81% | [14]; at 33.0 µM 85% | [14]; [17] 88% | [14]; at 50.0 µM 79.2% | [1]; at 33.0 µM 86% | [1]; [17] 89% | [1]; at 50.0 µM 76% | [15]; at 33.0 µM 81% | [2]; at 50.0 µM 78.7% | [3]; at 33.0 µM 84% | [4]; at 50.0 µM 74.2% | [5]; at 33.0 µM 81% | [6]; at 33.0 µM 85% | [7]; at 33.0 µM 84% | [8]; [17] 80% | [8]; at 50.0 µM 72.5% | [9]; at 33.0 µM 84%
